Test results from publication PMC7819943, “Rice protein-binding microarrays: a tool to detect cis-acting elements near promoter regions in rice”.
Whole data set: some 35,000 sequences, median “fluorescence intensity (a.u.)” near 10,000, cut for the highest 2% near 52,000. For the sample, the highest values were picked, then their nearest neighbours and some sequences at random.

What follows are sequences tested against T1, OsWOX13 (Oryza sativa, UniProt Q5QMM3 1-267) (assay: protein-binding microarray (RPBM); PBS, 2% BSA, 51.3 ng/ul salmon testes DNA, 50 uM zinc acetate, 200 nM TF, 25 C, 1 h; high values mean tight binding). Conditions: protein: recombinant; tags: N-terminal polyhistidine and DsRed monomer fusion (pET32a); label: CyDye5-dUTP incorporated in the synthesized complementary strand; 3' TTTTT single-stranded linker to array surface; dsDNA, one strand shown.
T1 sequence: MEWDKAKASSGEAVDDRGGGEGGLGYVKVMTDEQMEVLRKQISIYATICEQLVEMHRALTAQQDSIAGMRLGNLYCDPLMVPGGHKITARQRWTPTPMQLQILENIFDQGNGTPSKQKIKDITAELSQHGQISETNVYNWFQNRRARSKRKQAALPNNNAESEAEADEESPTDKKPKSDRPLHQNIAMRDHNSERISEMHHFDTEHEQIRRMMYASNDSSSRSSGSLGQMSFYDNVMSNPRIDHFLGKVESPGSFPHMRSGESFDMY
Summary of the method: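 Polyhistidine-tagged DsRed fusions of transcription factors, joined at the N-terminus, were expressed in E. coli BL21-CodonPlus and isolated on Ni–NTA. They were incubated at 200 nM for 1 h at 25 °C on a custom Agilent array, double-stranded and BSA-blocked, in PBS with 2% BSA, salmon testes DNA and 50 µM zinc acetate. The binding signal is per-feature fluorescence intensity (arbitrary units) read on an Axon 4000B scanner after washing.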

Row | Sequence | binding signal
1 | TTTGGGATTATTATAATCTAGATTATTGAGTCATATTACTCGGAGTCACCTAGTGCAG | 10300 fluorescence intensity (a.u.)
2 | TAGAATAAATTGATTTAATTAAATGTAACATTAAATATATCGGAGTCACCTAGTGCAG | 10100 fluorescence intensity (a.u.)
3 | AAGATTGGATTCGCTGCAATACCATCACTAAACTCGGCTTCGGAGTCACCTAGTGCAG | 12800 fluorescence intensity (a.u.)
4 | TTAATTACAAATTGATTTGATCACGTAGATAATTACATCACGGAGTCACCTAGTGCAG | 62000 fluorescence intensity (a.u.)
5 | TTCTGCTGATTGGAATGACTACAACACTAGAGTTGTCTGTCGGAGTCACCTAGTGCAG | 56100 fluorescence intensity (a.u.)
6 | AATTAATTTAGCCCCTAATTAATTAGCAGCCAATCAACGGCGGAGTCACCTAGTGCAG | 54000 fluorescence intensity (a.u.)
7 | GGGGACATAAATCCTGATGATTTCCTCAACTTTGATCTTGCGGAGTCACCTAGTGCAG | 3630 fluorescence intensity (a.u.)
8 | ACTAATCATCACATCGCTGTCTCAGATTCTCAGTGACAGACGGAGTCACCTAGTGCAG | 4120 fluorescence intensity (a.u.)
9 | CTTAATTAATAGGGTATTAATAACCTCCCTAAAGTCATTGCGGAGTCACCTAGTGCAG | 60200 fluorescence intensity (a.u.)
10 | CAATATTCTTTGACAGCTTCGATTGACATCTCACCTTATGCGGAGTCACCTAGTGCAG | 9220 fluorescence intensity (a.u.)
11 | ATCGTAGTGTAATTACACTGTAACTTATATGTAATTACACCGGAGTCACCTAGTGCAG | 12100 fluorescence intensity (a.u.)
12 | ATAATGTCAAATTTCGTTCCATTGTGAAGAAATTTTGCCACGGAGTCACCTAGTGCAG | 3410 fluorescence intensity (a.u.)
13 | ATATATATTGATTATATGTTTATTTTGTATGAAGATGTTCCGGAGTCACCTAGTGCAG | 34900 fluorescence intensity (a.u.)
14 | CCATTACGTGATCACAGATTGATCAAGAAATGCTTGACGACGGAGTCACCTAGTGCAG | 19600 fluorescence intensity (a.u.)
15 | TTAATTGGATTGTTTTGATTCGTTGGAGAAGTTAGGAATACGGAGTCACCTAGTGCAG | 28600 fluorescence intensity (a.u.)
16 | ATGATTTGTTGTTGAGTTCGGTTTGAAATCAATATAAGTACGGAGTCACCTAGTGCAG | 14700 fluorescence intensity (a.u.)
17 | TATAACTAATTATTTAATCGTTAATAAGCTGTTCCGCTAACGGAGTCACCTAGTGCAG | 25600 fluorescence intensity (a.u.)
18 | GCTTAATTAGCTTGTATTTAGTTGGTTAATTTAGTGTTGTCGGAGTCACCTAGTGCAG | 43600 fluorescence intensity (a.u.)
19 | ATCTTAATTGAAACAAACACAGCTTTAGTATATGCATGTCCGGAGTCACCTAGTGCAG | 58900 fluorescence intensity (a.u.)
20 | AAAATTGAAAGTTTGATTGAAATTAGAACGATGTGACGAACGGAGTCACCTAGTGCAG | 35500 fluorescence intensity (a.u.)
21 | CAAAGATTTCACTGTTTAATCTAATCTTGTGGATTTTATGCGGAGTCACCTAGTGCAG | 3590 fluorescence intensity (a.u.)

Row | Sequence | binding signal
22 | AGGAATCGGAATTGATTTCATGCACTGATCGATCCATCCACGGAGTCACCTAGTGCAG | 7970 fluorescence intensity (a.u.)
23 | ATCACCGACTAATTAATTAATTAATTAATCATCCTTGATTCGGAGTCACCTAGTGCAG | 38800 fluorescence intensity (a.u.)
24 | GTTTGATGAGTCCGGAATAGCATATAGCACATGGAATTGGCGGAGTCACCTAGTGCAG | 3510 fluorescence intensity (a.u.)
25 | AAGGTTAATTGGATCCATGCCACGCGAATTGTGGCAAATCCGGAGTCACCTAGTGCAG | 22100 fluorescence intensity (a.u.)
26 | GTCATGTGATTGATGATTCAGCATCCCTTGAGGCTCAGTGCGGAGTCACCTAGTGCAG | 53600 fluorescence intensity (a.u.)
27 | CTTCAATAATTAATTTATATTGTACTAATATGTTTGTAAACGGAGTCACCTAGTGCAG | 17900 fluorescence intensity (a.u.)
28 | AATCCATGATTATCACATATTTACTGTAGAACTACATTGTCGGAGTCACCTAGTGCAG | 11200 fluorescence intensity (a.u.)
29 | AACCAATCACGTCGCAGATAAGGCCTGACAGGTGTGCCCCCGGAGTCACCTAGTGCAG | 32700 fluorescence intensity (a.u.)
30 | AACAATTGATTAGTACAAAATGGTACTTCCTCCGTTTCACCGGAGTCACCTAGTGCAG | 56600 fluorescence intensity (a.u.)
31 | TCCTTGATTTCTCCCCTCTCTCTGTCATTTCTCTCTTCCTCGGAGTCACCTAGTGCAG | 13500 fluorescence intensity (a.u.)
32 | AAATTTTGAAATTGTTAATATGATATAAATGAGATATAGCCGGAGTCACCTAGTGCAG | 3970 fluorescence intensity (a.u.)
33 | CAAACAAGCCAGCTCAATCAATCATCGAGCTAGCTGAGCTCGGAGTCACCTAGTGCAG | 8080 fluorescence intensity (a.u.)
34 | CCTAATTTCTAACATTATATTGTTGCTTAGTGTACTAACTCGGAGTCACCTAGTGCAG | 18700 fluorescence intensity (a.u.)
35 | CCTAATTAATCCGTCATTAGCAAATGTTTATTGTAGCACCCGGAGTCACCTAGTGCAG | 41300 fluorescence intensity (a.u.)
36 | TTCTAATAATTTGATATTAGGTCATTCCCTAATATTCGTGCGGAGTCACCTAGTGCAG | 25000 fluorescence intensity (a.u.)
37 | TAATCATGTTAAATTGATGTTATTAGATTTATCATTAAACCGGAGTCACCTAGTGCAG | 14900 fluorescence intensity (a.u.)
38 | ATTACTTATCTGATTTACGATCCGACTTAACCACTGTATTCGGAGTCACCTAGTGCAG | 4150 fluorescence intensity (a.u.)
39 | TAATTGATGTAATTTAAATTATTCTTGGTCTTAGTGTATACGGAGTCACCTAGTGCAG | 54800 fluorescence intensity (a.u.)
40 | CCTAATTAAGTGGATTTTAGTTTTATATATTATTTAACTTCGGAGTCACCTAGTGCAG | 25700 fluorescence intensity (a.u.)
41 | AACTAACAGATTATTCTATGTCGGTTTATTATAATCCAACCGGAGTCACCTAGTGCAG | 15700 fluorescence intensity (a.u.)
42 | AAGCTATTAGATTGGCTATAGATGAATTGAAGTTAGTAGTCGGAGTCACCTAGTGCAG | 26100 fluorescence intensity (a.u.)
